The text below walks through data of PubChem BioAssay (NCATS).

In assay [1] the target is Cellular tumor antigen p53 (Homo sapiens) (UniProt P04637). Nature of the assay: Primary qHTS for small molecule compounds that upregulate eGFP-tagged delta133p53alpha (in N-terminal) cells. (AID 2060322).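 Further: cells pre-induced with doxycycline then dosed without doxycycline; series mostly up to about 56 µM; 0% = DMSO vehicle and 100% = reference activator; nearly all actives have a fitted effect of over 75% in size.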 To be noted: NCI-H358 eGFP-delta133p53alpha fluorescence, 24 h; activation: active compounds read high. The essentials:
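NCI-H358 cells pre-induced 24 h with 10 ng/ml doxycycline for eGFP-delta133p53alpha, plated dox-free and exposed 24 h at 37C to titrated compounds. Fixed, Hoechst-stained; gated GFP peak intensity by laser scanning cytometry, normalized to DMSO (0%) and 57.5 uM 5-azacytidine (100%).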
Background: In qHTS, concentration-response curves come from the screen itself.

Assay [2] shares this target. Kind of assay: Primary qHTS for small molecule compounds that upregulate eGFP-tagged delta133p53alpha (in C-terminal) cells. (AID 2060324).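 Further: 0% = DMSO wells and 100% = 57.5 µM 5-azacytidine.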 The method, boiled down: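 Doxycycline (100 ng/ml, 24 h) first induced the eGFP fusion in NCI-H358 C-terminal-tag cells. Washed-out cells then received titrated compounds for 24 h at 37 °C before paraformaldehyde fixation, Hoechst staining and cytometric GFP quantification.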

Assay [3] has as its target Aldehyde dehydrogenase, mitochondrial (Homo sapiens) (UniProt P05091). Kind of assay: qHTS for Inhibitors of the Aldehyde Dehydrogenase Family (ALDH2) Validation screens (AID 2061302; active means well fitted inhibition curve with a large enough effect; title and protocol of this record describe different tests; further: potency means the concentration at half of the fitted maximal effect).

Where “and” joins values, the source holds several entries; their conditions need not be identical. Equal entries are not always repeated. Inconclusive results are not listed. Unmarked numbers belong to inactive results. Calls of active or inactive are those of the source. Unless noted, the call rests on the fitted dose curve; in most records, active means well fitted curve in the direction sought with a large enough effect; inconclusive means small, poorly fitted or top-dose-only effect, or another doubt; inactive means no such curve, though single readings can be large; an effect the other way counts as inactive or inconclusive.

Chain of Cellular tumor antigen p53 (Homo sapiens) (P04637 whole entry, looked up): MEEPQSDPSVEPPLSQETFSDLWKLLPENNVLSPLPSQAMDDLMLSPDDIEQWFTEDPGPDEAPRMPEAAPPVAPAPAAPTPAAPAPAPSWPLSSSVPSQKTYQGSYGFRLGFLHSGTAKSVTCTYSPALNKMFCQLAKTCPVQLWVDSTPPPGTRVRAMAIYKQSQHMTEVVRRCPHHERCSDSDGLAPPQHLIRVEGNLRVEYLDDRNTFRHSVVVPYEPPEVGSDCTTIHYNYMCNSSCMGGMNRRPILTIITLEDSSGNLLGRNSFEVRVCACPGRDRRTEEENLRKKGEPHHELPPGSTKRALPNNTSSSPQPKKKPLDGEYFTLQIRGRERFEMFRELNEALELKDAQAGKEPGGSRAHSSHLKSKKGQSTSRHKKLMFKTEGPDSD

Consider `CCc1c(C)[nH]c2c1C(=O)C(CN1CCOCC1)CC2` (stereo not drawn), for which the activation in assay [1] is 4.18% and -34.4%. Also, the Potency result in assay [2] and in assay [3] was “inactive” throughout.
For `CCOC(=O)C1=C(C)NC(C)=C(C(=O)OC)C1c1cccc([N+](=O)[O-])c1` (stereo not drawn), the activation in assay [1] is -7.72%. The Potency result in assay [2] and in assay [3] was “inactive” each time.
On to `NCCCNCCCCNCCCN`, for which the activation in assay [1] is -8.4%. In addition, the Potency result in assay [2] and in assay [3] was “inactive” each time.
As for `C=CCN1CCc2cc(O)c(O)cc2C(c2ccccc2)C1` (stereo not drawn), in assay [1], the activation is -43.2%. In addition, the Potency entry in assay [2] and in assay [3] was “inactive” each time.
As for `CC(O)C(O)[C@H]1CNc2nc(N)[nH]c(=O)c2N1` (stereo partly drawn), the activation in assay [1] is -13.4%. Besides, the Potency entry in assay [2] is “inactive”. Moreover, the Potency in assay [3] was 8.91 µM (active).
Consider `CCCCOc1cc(CC2CNC(=O)N2)ccc1OC` (stereo not drawn), for which the activation in assay [1] is -11.2%. Further, the Potency result in assay [2] and in assay [3] was “inactive” each time.
For the compound `C=CCn1c(=O)c2c(nc(-c3ccc(S(=O)(=O)O)cc3)n2C)n(C)c1=O`, the activation in assay [1] was -9.98%. Further, the Potency result in assay [2] and in assay [3] was “inactive” in each case.
Consider `CC(C)COC(=O)OCN1C(=O)CN(CCN2CC(=O)N(COC(=O)OCC(C)C)C(=O)C2)CC1=O`, for which the activation in assay [1] is -13.5%. The Potency result in assay [2] and in assay [3] was “inactive” each time.
For `NS(=O)(=O)c1cc2c(cc1Cl)NC(C1CC3C=CC1C3)NS2(=O)=O` (stereo not drawn), the activation in assay [1] is -1.69% and -18.7%. The Potency entry in assay [2] and in assay [3] was “inactive” each time.
Turning to `C1CCc2nnnn2CC1`, in assay [1], the activation was -8.09%. For the same compound, the Potency result in assay [2] and in assay [3] was “inactive” in each case.
As to `CCC1(O)CC2CN(CCc3c([nH]c4ccccc34)[C@@](C(=O)OC)(c3cc4c(cc3OC)N(C=O)C3[C@]45CCN4CC=C[C@@](CC)([C@@H](OC(C)=O)[C@]3(O)C(=O)OC)[C@H]45)C2)C1` (stereo partly drawn), the activation in assay [1] is 32.1%. Moreover, the Potency entry in assay [2] and in assay [3] was “inactive” in each case.
